The results in this text go back to the supplement of paper PMC10338343.

± gives the standard deviation. Bounds are passed on as bounds.

The experiment deals with MILI (PIWIL2) piRISC loaded with L1MC piRNA (26 nt). The experiment is described as follows: pre-steady-state target cleavage rate (min^-1); guide: L1MC piRNA 5'p-UAACUAAAUACUAUGCAAGCUGUAGG; MIWI and MILI are mouse PIWI proteins and EfPiwi is from a freshwater sponge; tags in brackets are library labels; higher = faster piRNA-guided slicing of the target. In a few lines:
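The pre-steady-state cleavage rate came from a burst-and-steady-state fit to pooled data from three Cleave-'n-Seq trials, in which uncleaved targets were sequenced and normalised to depth and to weakly complementary targets. Each reaction held 0.1 nM transcribed, DNA-blocked target RNA library and 1 nM active affinity-purified piRISC carrying one synthetic guide, with or without 500 nM GTSF1 partner protein, in HEPES–potassium acetate buffer at 33 °C for 0–8 or 0–960 min. k3 was capped at 0.0001 min^-1.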

Setting [1] is: auxiliary factor: 500 nM mouse GTSF1.
[2] abbreviates: auxiliary factor: none (no GTSF1).

Take UCCUGGAACAGCUUGCAUAGAAUUAAGUUA: under setting [1], the “pre-steady-state target cleavage rate” value was found to be 0.051 ± 0.014.
On the same count and under the same terms, the same measure for UCCUCCUACAGCUUGCAUUGUAUUUUCAAA: 0.0415 ± 0.012; for UCCUGGAUCAGGAUGCAUAGUAUUUAGAAA: 0.0525 ± 0.011; for UCCUCCUACAGCUUGCAUAGUAUUUAGGUA: 0.152 ± 0.045.
For the sequence UCCUGGAUGUCGAACCAUAGUAUGUUAGUUA, the “pre-steady-state target cleavage rate” value under setting [2] was less than 0.0001.
For UCCUCCUACAGGAAGCAUAGUAUUUUCAAA, under setting [1], the “pre-steady-state target cleavage rate” value amounted to 0.0352 ± 0.012.
As to UCCUGGAUGUCCAUGCAUAGUAUUAAGUUA, the “pre-steady-state target cleavage rate” value under setting [1] is 0.0665 ± 0.018.
The same measure, in the same setting: the same measure for UCCUGGAACAGCUUGCAUAGUAUAAUGAAA: 0.0341 ± 0.013.
Consider UCCUGGAUGUGCAACCAUAGUAUUUAGUAA, for which the “pre-steady-state target cleavage rate” value under setting [1] is 0.00554 ± 0.0027.
On to UCCUGGAACAGCUUGGAUAGAAUUUAGUUA, for which, under setting [1], the “pre-steady-state target cleavage rate” value was determined as 0.0521 ± 0.013.
For the sequence UCCUGGUACAGCUUGCAUAGUUUUAGUUA, the “pre-steady-state target cleavage rate” value under setting [1] worked out at 0.00982 ± 0.0052.
For the sequence UCCUGCAACAGCUUGCAUAGUAUUUACUUA, the “pre-steady-state target cleavage rate” value under setting [1] is 0.122 ± 0.012.
The same measure, in the same setting: the same measure for UCCUGGUACAGCUUGCAUAGUAUAAAGAAA: 0.0207 ± 0.0082.
In the case of UCCUGGAUCAGCUUGCAUAGUAAAUACAAA, the “pre-steady-state target cleavage rate” value under setting [1] stood at 0.0497 ± 0.016.
On the same count and under the same terms, with UCCUGGAUGUCGAUGCAUAAUAUUUAGUUA the figure was 0.0556 ± 0.013; with UCCUGCUACACCUUGCAUAGUAUAUAGUUA, 0.18 ± 0.037; with UCCUGGAUGUCGAUACAUAGUAUUUAGUUA, 0.0231 ± 0.0046.
As to UCCUGGAUGUCGAUGCAUAGUAUAUAGUAA, the “pre-steady-state target cleavage rate” value under setting [1] turned out to be 0.063 ± 0.013.
As to UCCUGGAUGUCGAUGCAUAGUAUUUCAGUUA, the “pre-steady-state target cleavage rate” value under setting [1] was 0.108 ± 0.025.
For the sequence UCCUGGAUGUCGAACCAUAGUAUUCAGUUA, under setting [1], the “pre-steady-state target cleavage rate” value is less than 0.0001.
Turning to UCCUGGAUGUCGAACGAUAGUAAUAAGUUA, the “pre-steady-state target cleavage rate” value under setting [1] was less than 0.0001.
Take UCCUGGAUGUCGUUGCAUAGAUUUUAGUUA: under setting [2], the “pre-steady-state target cleavage rate” value was 0.00439 ± 0.0019.
Take UCCUGGAUCAGCUUGCAUAGUAAAAAGAAA: the “pre-steady-state target cleavage rate” value under setting [1] turned out to be 0.0472 ± 0.015.
UCCUGGAUGUGCUUGCAUAGUAUUUUCAAA: the “pre-steady-state target cleavage rate” value under setting [1] worked out at 0.00462 ± 0.0044.
Turning to UCCUGGAUGUCGAACCAAAGUAAUUAGUUA, the “pre-steady-state target cleavage rate” value under setting [2] was less than 0.0001.
For the sequence UCCUGGAUGUCGAUGCAUAGUUUUUAGUAA, the “pre-steady-state target cleavage rate” value under setting [1] stood at 0.0058 ± 0.0029.
On the same count and under the same terms, with UCCUGGAACAGCUUGCAUAGUUAAUAGUUA the figure was 0.0282 ± 0.01; with UCCUGCUACAGCUUGCAUAGUAUUAUCAAA, 0.0862 ± 0.026.
Take UCCUGGAUGUCGAACCAUACUAUUUAGUUA: under setting [2], the “pre-steady-state target cleavage rate” value is less than 0.0001.
Turning to UCCUGGAACAGCUUCGAUAGUAUUUAGAAA, under setting [1], the “pre-steady-state target cleavage rate” value was 0.0923 ± 0.021.
Take UCCUGGAUGUCGAAGCAUAGAAUUUACUUA: the “pre-steady-state target cleavage rate” value under setting [2] is less than 0.0001.
Take UCCUGGAUGUGCUUGCAUAGUAUAUAGUAA: the “pre-steady-state target cleavage rate” value under setting [1] was found to be 0.0253 ± 0.0079.
UCCUGGUACAGCUUGGAUAGUAUUUAGAUA: under setting [1], the “pre-steady-state target cleavage rate” value came to 0.118 ± 0.038.
In the case of UCCUGGAACAGCUUGCAAUCUAUUUAGUAA, the “pre-steady-state target cleavage rate” value under setting [1] came out at 0.025 ± 0.0099.
As to UCCUCCUACAGCUUGGUUAGUAUUUUCAAA, the “pre-steady-state target cleavage rate” value under setting [1] is 0.0137 ± 0.007.
For UCCUGGAACAGCUUGCAUAGAUUUUACAAA, the “pre-steady-state target cleavage rate” value under setting [1] was found to be 0.00713 ± 0.0045.
The same measure, in the same setting: the same measure for UCCUGGAACAGCUUGCAUAGUUUUUACAAA: 0.00599 ± 0.0038.
Regarding UCCUGGAUGUCGAACGUAACAAUUUAGUUA, under setting [2], the “pre-steady-state target cleavage rate” value is less than 0.0001.
Regarding UCCUCCUACAGGAAGCAUAGUAUUUACAAA, the “pre-steady-state target cleavage rate” value under setting [1] was determined as 0.0698 ± 0.014.
On the same count and under the same terms, the same measure for UCCUCCUACAGCUUGCAUACUAUAUAGUUA: 0.0619 ± 0.015; for UCCUGGAUGAGGUUGCAUAGAAUUUAGUUA: 0.00935 ± 0.0046; for UCCUGCUACACCUUGCAUAGUAUUUACAAA: 0.144 ± 0.039.
As to UCCUGGAUCAGCUUGCAUUCUAUUUAGUUA, the “pre-steady-state target cleavage rate” value under setting [1] is 0.0266 ± 0.0066.
With UCCUGGAUGUCGAACGUAUGUAUUUUGUAA, under setting [1], the “pre-steady-state target cleavage rate” value was less than 0.0001.
As for UCCUGGUACACCUUGCAUAGUAUAUAGUUA, the “pre-steady-state target cleavage rate” value under setting [1] turned out to be 0.311 ± 0.059.
Still for that read-out and setting: the same measure for UCCUGGAUGUGCUUGCAUAGUAUUUUGAUA: 0.0122 ± 0.0054; for UCCUGGUACAGCUUGCUUAGAAUUUAGUUA: 0.181 ± 0.059; for UCCUGGAUGUGCUUGCAUAGUAUAUAGAUA: 0.00547 ± 0.0037.
For UCCUCCUACAGCUUGCAUAGAUAUUAGAAA, the “pre-steady-state target cleavage rate” value under setting [1] is 0.00453 ± 0.0044.
On to UCCUGGAUCACGUUGCAUAGUAUUUACAAA, for which the “pre-steady-state target cleavage rate” value under setting [1] worked out at 0.0591 ± 0.015.
The same measure, in the same setting: with UCCUGGAUCAGCUUGCAUUCUAUUUAGUAA the figure was 0.0151 ± 0.0057; with UCCUGGAUCAGCUUGCAUAGAAUUUUGUUA, 0.038 ± 0.012; with UCCUGGAACAGCUUGCAUUGUAUUAAGUUA, 0.163 ± 0.026.
With UCCUGGAUCACCUUGCAUAGUAUAUAGUUA, under setting [1], the “pre-steady-state target cleavage rate” value was found to be 0.227 ± 0.041.
Consider UCCUGGAUGUGCUAGCAUAGUAUUUAGAAA, for which the “pre-steady-state target cleavage rate” value under setting [1] turned out to be 0.0422 ± 0.012.
Turning to UCCUGGAUGUGCUUGCAUAGAAUUUAGUAA, under setting [1], the “pre-steady-state target cleavage rate” value turned out to be 0.00482 ± 0.0043.
On the same count and under the same terms, the same measure for UCCUGGAACAGCUACGAUAGUAUUUAGAAA: 0.0308 ± 0.011.
On to “UCCUGGAUGUGCUUGCAUACAUAAAUCAAA [g12:g20:cont:t1A]”, for which, under setting [2], the “pre-steady-state target cleavage rate” value is less than 0.0001.
Take UCCUGGAUGUCGAACCAUAGUAAAAAGUUA: the “pre-steady-state target cleavage rate” value under setting [2] is less than 0.0001.
As to UCCUGCUACUCCUUGCAUAGUAUUUUCAAA, the “pre-steady-state target cleavage rate” value under setting [1] amounted to 0.0369 ± 0.013.
For the sequence UCCUGGAUGUGCUACCAUAGUAUUUAGAAA, the “pre-steady-state target cleavage rate” value under setting [1] was 0.00379 ± 0.0038.
Regarding UCCUGGAUGUCCUAGCAUAGAAUUUAGUUA, the “pre-steady-state target cleavage rate” value under setting [1] turned out to be 0.00538 ± 0.004.
Still for that read-out and setting: the same measure for UCCUCCUACAGGUUGCAUAGUAUUUACAAA: 0.052 ± 0.014; for UCCUGGAACAGCUUGCAUUGUAUUUACAAA: 0.00788 ± 0.0043.
UCCUGGAUGUGCUUGGAUACUAUUUAGUUA: under setting [1], the “pre-steady-state target cleavage rate” value was 0.0156 ± 0.0061.
In the case of UCCUGGAUCAGCUUGGUUAGUAUUUACAAA, under setting [1], the “pre-steady-state target cleavage rate” value turned out to be 0.00756 ± 0.0052.
